PubChem BioAssay AID1220 (Sanford-Burnham Center for Chemical Genomics, 2008)
Among all 190,000 compounds or so, about 1,300 (0.68%) were called active. This is one part of a sample in which actives are shown more often than they occur. A number with no mark means an inactive call. Cut-off read from the data, not from the text of the source: active = inhibition above about 50%; inactive = the rest.

Molecular target: Mannose-6-phosphate isomerase (Homo sapiens) (UniProt P34949)
Test: MPI inhibition at elevated mannose 6-phosphate – biochemical, fluorescence intensity, high mannose 6-phosphate, primary screen (AID 1220)
Conditions: recombinant PMI enzyme, coupled fluorescence intensity; at 20 µM; stronger effect = higher value

Chain of Mannose-6-phosphate isomerase (Homo sapiens) (P34949 whole entry, looked up): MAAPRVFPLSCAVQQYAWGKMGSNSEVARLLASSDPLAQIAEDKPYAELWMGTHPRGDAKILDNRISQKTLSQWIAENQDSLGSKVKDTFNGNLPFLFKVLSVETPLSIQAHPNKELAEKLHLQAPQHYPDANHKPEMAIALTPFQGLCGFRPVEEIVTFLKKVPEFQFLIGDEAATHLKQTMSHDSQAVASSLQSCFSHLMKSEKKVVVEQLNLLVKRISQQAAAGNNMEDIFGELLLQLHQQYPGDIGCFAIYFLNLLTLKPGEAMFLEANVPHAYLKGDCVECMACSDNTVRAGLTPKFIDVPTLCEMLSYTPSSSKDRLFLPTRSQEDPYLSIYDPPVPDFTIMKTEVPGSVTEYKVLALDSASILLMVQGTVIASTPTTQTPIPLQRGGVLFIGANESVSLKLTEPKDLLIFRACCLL

SMILES | inhibition
CC1CC(N(C(=O)c2ccco2)c2ccccc2)c2ccccc2N1 (stereo unspecified) | 17.9%
COc1ccc(/C=C2\CC/C(=C\c3ccc(OC)cc3OC)C2=O)c(OC)c1 | 13.5%
CCN(CC)c1ccc(/C=N/N(c2ccccc2)c2ccccc2)c(O)c1 | 30%
COc1ccc(S(=O)(=O)NCCCCNS(=O)(=O)c2ccc(OC)cc2)cc1 | 1.1%
N#Cc1cccc(N=c2ssnc2Cl)c1 | 43%
CCNc1ccc(C(=O)OCC)cc1NC(=O)c1cccc(S(=O)(=O)N(C)c2ccccc2)c1 | 50.1% (active)
COc1ccc(C(=O)OC2CCN(c3ncc(C(F)(F)F)cc3Cl)CC2)cc1 | 54.2% (active)
COc1ccccc1-n1c(N)c(C(=O)NCC2CCCO2)c2nc3ccccc3nc21 (stereo unspecified) | -18.2%
CCc1ccc(S(=O)(=O)ON2C(=O)c3ccccc3C2=O)cc1 | -11.4%
CN(Cc1ccon1)C(=O)CC1C(=O)NCCN1CC(C)(C)C (stereo unspecified) | 35.3%
COc1ccc([N+](=O)[O-])cc1NC(=O)CC(C)c1ccccc1 (stereo unspecified) | 14.4%
COc1ccc2c([N+](=O)[O-])c(Cl)[nH]c2c1 | 67.9% (active)
CC(NC(=O)COC(=O)CC(c1ccccc1)c1ccccc1)c1ccccc1 (stereo unspecified) | 7.9%
CC1=CC(C)(C)Nc2ccc(OS(=O)(=O)c3ccc(C)cc3)cc21 | 51.5% (active)
c1ccc(N2CCN(c3nc4ccccc4n4cnnc34)CC2)cc1 | 10%
Oc1c(C(Nc2ccccn2)c2cccnc2)cc(Cl)c2cccnc12 (stereo unspecified) | 43.5%
Cc1nnc(SCc2ccc(F)cc2)n1NC/C=C/c1ccccc1 | 9.2%
[O-]/C(=C(\C(=S)Nc1cccc2ccccc12)[n+]1ccccc1)c1ccc(Cl)s1 | 5.8%
Cc1ccc(N=Cc2cc(Cl)cc(Cl)c2O)nc1 | 58.6% (active)
Cc1nc2ccc(NC(=O)N3CCCCC3)cc2nc1C | 21.5%
Cn1c(=O)c2c(nc(SCC(=O)Nc3ccccc3)n2C)n(C)c1=O | 6.1%
CCCCn1c(NC(=O)c2ccc(Br)o2)c(S(=O)(=O)c2ccccc2)c2nc3ccccc3nc21 | 5.9%
CC(C)(C)NC(=O)CSc1nc(N)cc(=O)[nH]1 | 0.4%
O=[N+]([O-])c1ccc(/C=N/N=C/c2ccc([N+](=O)[O-])o2)o1 | 24.5%
CC(C)(C)P(=O)(CO)c1ccccc1 (stereo unspecified) | 1.7%
CCOc1cc(NC(=S)NCC2CCCO2)c(OCC)cc1NC(=O)c1ccccc1F (stereo unspecified) | 53.9% (active)

SMILES | inhibition
CC(=O)N1CCC(N(CCN2CCOCC2)C(=S)Nc2cccc(C)c2)CC1 | -11.5%
Cc1ccc(Sc2cnc(N)nc2C)cc1 | 3.4%
Cc1nn(-c2ccccn2)c2c1C(=O)C(Br)CC2 (stereo unspecified) | 72.9% (active)
COC(=O)c1ccc(NC(=O)C2CCCN2S(=O)(=O)c2ccc(C)cc2)cc1 (stereo unspecified) | 2.7%
Cc1ccc(NC2=C/C(=N/S(=O)(=O)c3cccs3)c3ccccc3C2=O)cc1 | 47.9%
CC1CC(NC(=O)c2ncn[nH]2)CC(C)(C)C1 (stereo unspecified) | -12.5%
Cc1cc(N2CCCC2=O)c(N)cc1N | 4.5%
CCOc1ccc(C(=O)CC(Sc2ccc(C)cc2)C(=O)O)cc1 (stereo unspecified) | -4%
CCN(CC)C(=S)SSC(=S)N(CC)CC | 0.3%
Cc1c(N=C2C(=O)Nc3ccccc32)c(=O)n(-c2ccccc2)n1C | 14.2%
CN(C)C(=S)Nc1ccc2c(c1)OCO2 | 11.8%
CCCn1c(SCC(=O)C(C)(C)C)nc2ccccc21 | -8.2%
O=C(NC1CC1)C1=C[C@H](c2csc3ccccc23)C[C@H](OCCCCO)O1 | 1.4%
CCN(Cc1cc(=O)n2ccsc2n1)Cc1nc2ccccc2c(=O)[nH]1 | -3.9%
O=C(O)/C(=C\c1ccc(Br)cc1)c1ccc(S(=O)(=O)N2CCCCC2)s1 | 3.7%
Cc1ccc(Nc2nc(-c3c(C)nc4ccccn34)cs2)cc1 | 57.1% (active)
CCOc1cc(-c2c(C#N)c(N)nc3c2CCCC3)ccc1O | 12.6%
Cc1cc(=O)n2nc(N3CCC(C(=O)NC4CCCc5ccccc54)CC3)sc2n1 (stereo unspecified) | -0.3%
COC(=O)c1ccc2c(=O)n(CC3CCCO3)c(SCC(=O)NCCc3ccc(S(N)(=O)=O)cc3)nc2c1 (stereo unspecified) | -2.9%
CCOC(=O)CNC(=O)Nc1ccccc1C(=O)OC | -7.2%
CCCCN1C(=O)Cc2c1nc(N)c1c(N)nc(N(CCC)CCC)c(C#N)c21 | 56% (active)
CCN1C(=O)C(CC(=O)Nc2ccccc2)S/C1=N\c1ccccn1 (stereo unspecified) | -2.2%
COC(=O)c1nc2ccc(N3CCOCC3)cc2c(C)c1C(=O)OC | 64.4% (active)
CC1=Nc2ncnn2C(c2ccccc2)/C1=N\O (stereo unspecified) | -9.4%
Oc1c(Cl)cccc1C=Nc1cc(C(F)(F)F)ccc1N1CCCC1 | 7.1%
CCOc1ccccc1OCCNC1CCCC1 | -5%

SMILES | inhibition
O=C(O)c1cc(S(=O)(=O)N2CCOCC2)ccc1N1CCOCC1 | -9.3%
O=C(C1CC1)N1CCc2cc(Br)cc(S(=O)(=O)NC3CCCCC3)c21 | 2.5%
CC(C)Cc1nc2oc3c(N4CCN(CCO)CC4)ncnc3c2c2c1CCCC2 | 2%
Cc1cc(S(=O)(=O)n2cnc3ccccc32)c(C)cc1Cl | -20.1%
CCn1c2ccccc2c2cc(NC(=O)C(=O)N3CCOCC3)ccc21 | 50.2% (active)
C/C(CCc1ccco1)=N/NC(=O)CCC(=O)Nc1ccc(Br)cc1 | 7.1%
O=C(CN1C(=O)C2C3C=CC(C4CC34)C2C1=O)NCc1ccco1 (stereo unspecified) | 13%
O=C(Nc1cccnc1)C1CCCN(S(=O)(=O)c2ccccc2)C1 (stereo unspecified) | -2%
COn1c(C)c(C(C)=O)c2c3nonc3ccc21 | 58% (active)
O=C1c2ccccc2-c2onc3ccc(NCCCn4ccnc4)c1c23 | 14.4%
c1ccc2c(-n3cnnn3)cccc2c1 | 1.3%
O=C(O)C1=C[C@@H](c2ccc3c(c2)OCO3)C[C@@H](OCCCCO)O1 | 4%
Nc1nc(-c2ccc(Cl)cc2)c(S(=O)(=O)c2ccccc2)s1 | -1.5%
Cc1nn(-c2ccccn2)c2c1C(c1ccccn1)C1=C(CCCC1=O)N2 (stereo unspecified) | 0.2%
CCOc1ccc2nc(NC3=NCN(Cc4ccco4)CN3)nc(C)c2c1 | -0.5%
Cc1oc(/N=C/c2c(O)ccc3ccccc23)c(C#N)c1C | 53.7% (active)
Cn1c(SCC(=O)N/N=C/c2ccco2)nc2ccccc21 | 3.4%
CC(=O)Nc1c(NC(=O)CC#N)[nH]c2c(c1=O)c(=O)n(C)c(=O)n2C | 15.1%
CCCC(=O)c1cc(F)c(N2CCN(S(=O)(=O)c3ccccc3)CC2)cc1C | 14.8%
COc1cc(C)c(NC(=S)Nc2cccc(Cl)c2)cc1OC | 24.5%
CC(C)c1ccc(S(=O)(=O)/N=C2/C=C(Sc3ncn[nH]3)C(=O)c3ccccc32)cc1 | 80% (active)
Oc1ccc(Br)cc1C=Nc1ccc2c3c(cccc13)CC2 | 67.1% (active)
CSc1nc2sc3c(c2c(=O)n1C1CCCCC1)CCN(C)C3 | 10.7%
c1ccc(-c2cc(-c3nc4ccccc4[nH]3)c3ccccc3n2)cc1 | 12.1%
COC(=O)C1=C(C)NC(C)=C(C(=O)OC)C1c1ccccc1[N+](=O)[O-] | 79.4% (active)
O=C(O)CN(c1ccc2c(c1)OCCO2)S(=O)(=O)c1ccccc1 | -2.6%

SMILES | inhibition
COc1ccc(C(=O)CSc2nnc(CNC(=O)c3ccc(OC)cc3)n2C)cc1 | -5.4%
Cc1ccc(Sc2nc3c(c(=O)[nH]c(=O)n3C)n2CCc2ccccc2)cc1 | 18.4%
Cc1c(CNC(=O)c2cnn3c2NC(c2ccc(Br)cc2)CC3C(F)(F)F)cnn1C (stereo unspecified) | 11.4%
CCN(C(=O)CN1CCN(c2ccc(O)cc2)CC1)c1c(N)n(Cc2ccccc2)c(=O)[nH]c1=O | 51.6% (active)
CCOc1ccc(S(=O)(=O)N(CC(=O)NC2CCCCC2C)Cc2ccco2)cc1 (stereo unspecified) | 3.3%
COc1ccc2nc(N)sc2c1 | -1.6%
CC(/C=N/NC(=O)c1cc(-c2ccncc2)nc2ccccc12)=C\c1ccco1 | 11.8%
O=C1NC(=S)S/C1=C/c1ccc(N2CCOCC2)o1 | -14%
CCC(C)(C)NC(=O)C(c1ccccn1)N(C(=O)c1csnn1)c1ccc(C)cc1 (stereo unspecified) | -1.6%
COC(=O)CNC(=O)c1cccc(Cl)c1 | -5%
O=S(=O)(Cc1ccccc1Cl)N1CCCCC1 | -3.8%
COc1ccc(C(=O)Nc2ccc3c(c2)OCCO3)cc1 | -6.5%
O=C(/C=C\c1ccccc1)Oc1cccc2cccnc12 | 51.9% (active)
Cc1nc(Nc2ccc(Cl)cc2)c2nnn(Cc3ccccc3)c2n1 | 3.1%
c1ccc(-c2csc3ncnc(NCCCN4CCOCC4)c23)cc1 | -16.3%
Cc1cc(O)cc(O)c1C(=O)Cc1ccccc1 | -2.6%
Cc1ccc(OCCOCCn2cnc3ccccc3c2=O)c([N+](=O)[O-])c1 | 52.1% (active)
CC(C)OCCCNC(=S)NNC(=O)C(c1ccccc1)c1ccccc1 | -14.8%
COc1ccc(NC(C)=O)cc1NC(C)c1nc2sc(C)c(C)c2c(=O)[nH]1 (stereo unspecified) | 66.6% (active)
Cc1cc([N+](=O)[O-])ccc1NCc1ccccc1[N+](=O)[O-] | 21.5%
CC(=O)N1c2ccccc2NC2=C(C(=O)CCC2)C1c1ccc(F)cc1 (stereo unspecified) | 13.6%
Cc1nc(-c2ccccc2)ccc1C(=O)O | 0.4%
COc1ccc2nc(S(=O)Cc3ncc(C)c(OC)c3C)[nH]c2c1 (stereo unspecified) | 50% (active)
